Only some compounds are listed: those with a hit (about 9.3% of all), similar ones and a draw of the others.
HCV inhibitor = qHTS Assay for Inhibitors of Hepatitis C Virus (HCV); actives 3.4% (n = 340,000); Potency, µM (titrated, usually from 41.8 µM), for the others: at the top dose activity change, negative = inhibition, hits mostly inhibitors; AID 651820, 2012; Huh7.5.1 HCVcc-Cre infection, luciferase reporter, 44 h; note: potency is the fitted concentration of half-maximal effect
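Whole-lifecycle infectious HCVcc-Cre system; cells 1,000/well, compound then virus (~0.5 moi) added 4 h after plating, 44 h culture. Luciferase read 15 sec following 15 min substrate incubation, room temp.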
Vaccinia mCherry = qHTS for Stage-Specific Inhibitors of Vaccinia Orthopoxvirus: mCherry Reporter Primary qHTS. Potency, µM (doses to about 36.5 µM), inactives show at the top dose activity change, negative = inhibition, usual class: inhibitors. actives 0.63% (n = 310,000). AID 720579, 2013. Vaccinia virus mCherry reporter infection, fluorescence; calls by dose curve; tested in A549 cells; note: potency is the fitted concentration of half-maximal effect; nearly all actives have a fitted effect of over 35% in size
Vaccinia Venus = qHTS for Stage-Specific Inhibitors of Vaccinia Orthopoxvirus: Venus Reporter Primary qHTS; AID 720580, 2013; Vaccinia virus Venus reporter expression, fluorescence; actives 0.46% (n = 330,000); Potency, µM (top dose mostly 36.5 µM), inactives show at the top dose activity change, negative = inhibition, actives largely listed as inhibitors; calls by dose curve; tested in A549 cells; note: potency is the fitted concentration of half-maximal effect; nearly all actives have a fitted effect of over 30% in size
FMDV antiviral = High Throughput Screening for Foot and Mouth Disease Virus Antivirals | FMDV antiviral cell-based qHTS | Potency, µM (series often up to 57.9 µM), for inactives: at the highest dose activity change, negative = inhibition, actives largely listed as inhibitors | actives 1.2% (n = 410,000); calls by dose curve; tested in HEK293T cells; note: read-out not given here; potency is the fitted concentration of half-maximal effect; nearly all actives have a fitted effect of over 45% in size
HCMV inh = qHTS Assay for inhibitors of the human cytomegalovirus (HCMV). actives 4.5% (n = 410,000). HFF cells, HCMV-luciferase reporter, 72 h; stronger effect = lower value. AID 1259415, 2018. activity change, negative = inhibition, % at 57.5 µM; in the data active = activity change below about -60%; inconclusive = no clear call, values can overlap the other calls; inactive = above about -39%
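Human foreskin fibroblasts infected with luciferase-reporter HCMV at MOI 1 PFU/cell, compounds at two doses. Luciferase measured 72 h post infection; normalized to buffer-only basal and Salinomycin (10uM) controls.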
Sm TGR inh = qHTS Assay for the Inhibitors of Schistosoma Mansoni Peroxiredoxins; actives 3% (n = 360,000); Potency, µM (series often up to 114 µM), for inactives: at the top dose activity change, negative = inhibition, actives largely listed as inhibitors; purified TGR, DTNB reduction, TNB absorbance 405 nm; Schistosoma mansoni thioredoxin glutathione reductase (TGR), Q962Y6; note: potency is the fitted concentration of half-maximal effect; nearly all actives have a fitted effect of over 60% in size
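Kinetic colorimetric format: TGR-catalysed, NADPH-driven DTNB reduction monitored via TNB absorbance. Enzyme dispensed at 20 nM; compound exposure 15 min at room temperature before reaction start.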
* marks the source's active call; other numbers are inactive results; i = inactive; u = inconclusive; x = not tested or not shown; [ ] = dose if it differs, or a comment. Unless noted, calls come from the whole dose curve; as a rule, active = well fitted curve in the direction sought with a large enough effect; inconclusive = small, poorly fitted or top-dose-only effect, or another doubt; inactive = no such curve, though single readings can be large; an effect the other way counts as inactive or inconclusive. % is set by controls: 0 for no effect and ±100 for the full control effect.

SMILES	HCV inhibitor	Vaccinia mCherry	Vaccinia Venus	FMDV antiviral	HCMV inh	Sm TGR inh
Cc1cc(N2CCCC2)ccc1NC(=O)CN1C(=O)NC(C)(c2ccccc2)C1=O (configuration not stated)	16%	u	-9%	-10%	-3	-15%
CCOC(=O)c1ccc(NC(=O)CSCCC(=O)O)cc1	16%	x	x	8%	u	4%
CC1(C)c2ccccc2-c2nc3ccccc3cc2C1O (configuration not stated)	16%	-27%	8%	35%	8	14%
CCCCn1nnnc1C(c1cc2ccccc2o1)N1CCN(c2ccncc2)CC1 (configuration not stated)	x	-9%	-2%	-14%	-25	x
CC(C)CC(C(=O)O)N1C(=O)C2C3C=CC(C2C1=O)C1C(=O)N(C(CC(C)C)C(=O)O)C(=O)C31 (configuration not stated)	14%	x	x	-12%	-24	-14%
CCN1C[C@]2(COC)CC[C@H](OC)[C@@]34C5C[C@H]6C(=O)C5[C@](O)(C[C@H]6OC)[C@@](O)(C(OC)C23)[C@@H]14 (some centres not stated)	32%	-6%	-8%	-15%	6	x
Cc1ccc(S(=O)(=O)Nc2ccc3nc(-c4cccn4C)[nH]c3c2)cc1	11µM*	-24%	-16%	23%	30	0%
C=CCn1c(SCC(=O)c2cccs2)nc2sc(C)cc2c1=O	u	-29%	-22%	32µM*	-35	-1%
CC(C)(C)c1ccc(Cn2ccc(-c3ccc4c(c3)OCO4)n2)cc1	-12%	x	x	6%	10	0%
CC(C)Oc1ccc(CNC(=S)Nc2ccccc2)cc1Cl	-2%	x	x	29%	37	0%
CNC(=O)c1sccc1SCc1c(Cl)cccc1Cl	-29%	-1%	-18%	-10%	-25	-1%
Cc1cccc(CC(C)NC(=O)CCc2nnc(-c3ccccc3)o2)n1 (configuration not stated)	2%	x	x	21%	20	-20%
CCOc1ccc(N(CC(=O)NCCc2ccc(C)cc2)S(=O)(=O)c2c(C)noc2C)cc1	-17%	x	x	-12%	-69*	-17%
CCOCCCN(C(=O)Cn1nnc2ccccc21)C(C(=O)NCc1ccco1)c1ccncc1 (configuration not stated)	9%	x	0%	-9%	-13	16µM*
CC1CCCN(CCOCCOc2ccc(Cl)cc2Br)C1 (configuration not stated)	-29%	x	x	-57%	-30	4%
Cc1cc(C)c(C#N)c(SCc2cn3ccccc3n2)n1	u	-6%	-21%	-21%	-77*	3%
O=C(CC(SCCO)c1ccc([N+](=O)[O-])cc1)c1ccco1 (configuration not stated)	u	x	x	-16%	2	-20%
CC(CNC(=O)[C@@H](Cc1ccccc1)NC(=O)[C@H]1O[C@@H](n2cnc3c(=O)[nH]c(N)nc32)[C@H](O)[C@@H]1O)c1ccccc1 (some centres not stated)	x	x	x	x	-23	x
O=C(c1ccccc1)c1c2c(cc3sc4ccccc4[n+]13)-c1cccc3cccc-2c13	u	171%	256%	40µM*	-103*	-14%
CCN(C(=O)COC(=O)CCOc1ccc(C(C)(C)C)cc1)c1c(N)n(Cc2ccccc2)c(=O)[nH]c1=O	-8%	x	x	u	-66*	x
N#Cc1ccccc1S(=O)(=O)N1CCN(c2ccc(S(=O)(=O)N3CCOCC3)cn2)CC1	17%	x	x	-3%	-25	17%[11.4 µM]
O=C(N/N=C/c1ccc([N+](=O)[O-])o1)c1cc(-c2ccc(-c3ccccc3)cc2)nc2ccccc12	-52%	u	-3%	u	-99*	u
CC(=O)c1ccccc1NC(C(=O)Nc1ccc2c(c1)OCCO2)c1cccs1 (configuration not stated)	x	x	x	x	-64*	x
CCOc1ccccc1OCC(=O)Nc1ccc2[nH]c(=O)[nH]c2c1	13µM*	x	x	-11%	-18	-12%
O=C(Nc1ccc2[nH]c3c(c2c1)CCCC3)c1ccco1	13µM*	x	-28%	7%	-24	45µM*
SMILES	HCV inhibitor	Vaccinia mCherry	Vaccinia Venus	FMDV antiviral	HCMV inh	Sm TGR inh
Cc1nonc1CN(C)C(=O)CC1C(=O)NCCN1Cc1c(F)cccc1Cl (configuration not stated)	3%	-1%	-10%	13%	-10	5%
CC(=O)OCC1OC(n2c3c(cc(C#N)c2=S)CCCC3)C(OC(C)=O)C(OC(C)=O)C1OC(C)=O (configuration not stated)	30%	i	0%	-13%	-7	x
Cc1ccc(C)c(S(=O)(=O)N2CCCOC2CNC(=O)C(=O)NCCC2=CCCCC2)c1 (configuration not stated)	-21%	-8%	-19%	u	-67*	-1%
Cc1cc(=O)oc(C)c1C(=O)NCc1ccco1	16%	-18%	-3%	0%	-19	45µM*
CCCc1cc(=O)[nH]c(SCC(=O)Nc2nc3ccc(OCC)cc3s2)n1	9%	x	x	31%	87	52%
CCC(C)NC(=O)CSc1nnc(-c2cc(-c3cccs3)nc3ccccc23)o1 (configuration not stated)	0%	x	2.8µM*	-22%	-19	-4%
COc1cc(/C=N\Nc2ccc([N+](=O)[O-])cc2)ccc1OCC(=O)Nc1ccc(C)c(C)c1	-11%	x	-8%	-26%	-72*	-12%
O=C1/C(=C/c2ccccc2)SC(=S)N1CCCC(=O)N1CCCCC1CCO (configuration not stated)	u	x	x	u	-101*	-13%
O=S(=O)(Nc1ccc(-c2nc3ccccc3o2)cc1)c1ccccc1	-7%	x	x	47%	-15	7%[11.4 µM]
COc1ccc(C(=O)CN2C(=O)c3ccccc3S2(=O)=O)cc1Br	0%	-9%	4%	-15%	-23	-2%
Cc1ccc(S(=O)(=O)NCc2ccco2)cc1C	14%	-3%	-9%	x	-20	-20%
CCOC(=O)c1c(C)[nH]c(CCC(=O)NCc2ccc(OC)c(OC)c2)c1C	x	-9%	-5%	-7%	u	5%
O=C(c1cc(N2C(=O)C3C4CCC(C4)C3C2=O)ccc1Cl)N1CCN(c2ccc(F)cc2)CC1 (configuration not stated)	u	-4%	-22%	32µM*	21	-7%
Cc1cc(S(=O)(=O)N2CCCC2)ccc1OCC(=O)Nc1ccc(C(N)=O)cc1	5%	x	x	-10%	2	-10%
Cc1oc(-c2ccc(Cl)cc2)[n+]([O-])c1C	16%	-5%	6%	33%	3	50µM*

Compound activity: PubChem, National Center for Advancing Translational Sciences (NCATS)
